Bioassay records: PubChem BioAssay, National Center for Advancing Translational Sciences (NCATS)
Most compounds without a hit are left out; they make up all but 1.1% or so of the library.
RGS4 inhibitor – inhibitors of human regulator of G protein signaling 4; Potency, µM (titrated, usually from 114 µM), without a hit: at the highest dose activity change, negative = inhibition, hits mostly inhibitors; actives 0.039% (n = 390,000); Transcreener GDP fluorescence polarization, RGS4-accelerated GTP hydrolysis; P49798; AID 504845; also: potency is read from the fitted curve at half-maximal effect; % is scaled to controls: 0 for no effect and ±100 for the full control effect; nearly all actives have a fitted effect of over 75% in size
Target sequence (P49798 whole entry, looked up): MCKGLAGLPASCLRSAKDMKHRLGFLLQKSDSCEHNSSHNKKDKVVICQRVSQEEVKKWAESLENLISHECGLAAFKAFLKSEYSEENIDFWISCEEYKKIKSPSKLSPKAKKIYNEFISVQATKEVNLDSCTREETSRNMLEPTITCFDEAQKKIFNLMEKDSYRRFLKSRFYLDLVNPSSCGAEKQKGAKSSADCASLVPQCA
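MLSMR compounds (23 nl, pin-transferred) preincubated 10 min at room temperature with a 500nM (2x) first reagent, then RGS4 at 900nM (2x) plus Transcreener GDP mix added; fluorescence polarization (620/688 nm) read before and after 90 min at 30 °C.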
TrxR1 substrate – is turned over as a substrate by rat TrxR1; O89049; purified TrxR1 substrate turnover, NADPH consumption readout; Potency, µM (highest dose often 114 µM), for inactives: at the highest dose activity change, negative = substrate turnover; actives 0.01% (n = 390,000); AID 588456; also: potency is read from the fitted curve at half-maximal effect; % is scaled to controls: 0 for no effect and ±100 for the full control effect; nearly all actives have a fitted effect of over 50% in size
Target sequence (O89049 whole entry, looked up): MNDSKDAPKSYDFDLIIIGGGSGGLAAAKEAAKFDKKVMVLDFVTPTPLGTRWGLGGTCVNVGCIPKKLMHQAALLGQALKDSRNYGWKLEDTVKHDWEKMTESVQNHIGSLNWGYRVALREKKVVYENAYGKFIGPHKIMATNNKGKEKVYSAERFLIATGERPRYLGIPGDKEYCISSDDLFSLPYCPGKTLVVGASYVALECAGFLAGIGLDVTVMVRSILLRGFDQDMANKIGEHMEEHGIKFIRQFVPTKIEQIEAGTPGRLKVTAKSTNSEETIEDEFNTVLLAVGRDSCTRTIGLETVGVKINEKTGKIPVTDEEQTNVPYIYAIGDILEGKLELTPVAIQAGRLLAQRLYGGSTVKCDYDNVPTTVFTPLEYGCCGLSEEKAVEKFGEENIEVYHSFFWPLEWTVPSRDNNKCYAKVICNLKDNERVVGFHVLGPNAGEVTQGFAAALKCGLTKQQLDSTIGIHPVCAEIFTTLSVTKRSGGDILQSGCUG
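Rat TrxR1, dispensed at 90 nM, was prereduced with 400 uM NADPH (final) for 5 min at ~22 deg C, then incubated with compound 15 min before 400 uM selenite. A first-read NADPH fluorescence drop versus no-compound background flagged substrates.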
IDH1 R132H inh – inhibitors of human mutant IDH1 R132H | O75874 | Potency, µM (top dose mostly 76.6 µM), for inactives: at the highest dose activity change, negative = inhibition, hits mostly inhibitors | IDH1-R132H enzyme, NADPH consumption, diaphorase/resazurin fluorescence | AID 602179 | actives 0.093% (n = 390,000); also: potency is read from the fitted curve at half-maximal effect; % is scaled to controls: 0 for no effect and ±100 for the full control effect; nearly all actives have a fitted effect of over 65% in size
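IDH1-R132H (0.5 ug/mL) preincubated 30 min with compound, then NADPH (0.016 mM) and alpha-KG (2 mM) added; 80 min at RT, pH 7.5. Remaining NADPH coupled via diaphorase/resazurin to fluorescence (540/590 nm); concentration-response curves normalized to no-enzyme control.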
TrxR1 inh – blocks rat thioredoxin reductase 1. O89049. recombinant rTrxR1, NADPH fluorescence consumption, selenite substrate. Potency, µM (highest dose often 114 µM), for the others: at the highest dose activity change, negative = inhibition, actives largely listed as inhibitors. actives 1% (n = 390,000); also: potency is read from the fitted curve at half-maximal effect; % is scaled to controls: 0 for no effect and ±100 for the full control effect; nearly all actives have a fitted effect of over 65% in size
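Rat TrxR1 (90 nM in the dispensed reagent) was pre-reduced with 400 uM NADPH for 5 min at room temperature, then incubated with compound for 15 min. After 400 uM selenite was added, NADPH fluorescence (Ex 340/Em 450 nm) was followed for 8 min.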
Eya2 phos inh – inhibitors of human Eya2 phosphatase activity. O00167. recombinant Eya2, OMFP fluorescence dephosphorylation (OMFP is methylfluorescein phosphate). Potency, µM (doses to about 76.9 µM), for inactives: at the highest dose activity, negative = inhibition, hits mostly inhibitors. actives 0.006% (n = 330,000); also: potency is read from the fitted curve at half-maximal effect; % is scaled to controls: 0 for no effect and ±100 for the full control effect
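Eya2 protein (added as 0.2 uM solution) was preincubated with compound for 10 min at ambient temperature in 50 mM HEPES pH 7.5, 50 mM NaCl, 5 uM MgCl2, 0.05% BSA, 1 mM DTT. OMFP (added at 50 uM) then reacted 10 min; fluorescence read at 485/525 nm.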
Resorufin autofl – autofluorescence interference, mutant IDH1 hit counter-screen; shares compounds with IDH1 R132H inh; Resorufin detection reagent fluorescence interference, cell-free; inhibition of signal, % at 51.2 µM; 750 tested, under 10 active;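 also: 0% = wells with normal resorufin and full inhibition = wells lacking resorufin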
WT IDH1 inh – selectivity of mutant IDH1 inhibitors: human wild-type IDH1 | shares compounds with IDH1 R132H inh | WT IDH1 enzyme, NADPH diaphorase/resazurin fluorescence | Potency, µM (highest dose often 115 µM), inactives show at the top dose activity change, negative = inhibition, actives largely listed as inhibitors | actives 9% (n = 750) | AID 623995;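 also: potency is read from the fitted curve at half-maximal effect; 0% = full WT IDH1 enzyme control and full inhibition = no enzyme wells; nearly all actives have a fitted effect of over 55% in size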
mIDH1 confirm – mutant IDH1 (human) inhibition, confirmed. shares compounds with IDH1 R132H inh. IDH1 R132H enzyme, NADPH diaphorase/resazurin fluorescence. Potency, µM (highest dose often 76.6 µM), without a hit: top-dose activity change, negative = inhibition, hits mostly inhibitors. actives 83% (n = 750); also: potency is read from the fitted curve at half-maximal effect; nearly all actives have a fitted effect of over 50% in size
* hit, by the source's call; ? = inconclusive; . = no result given; [ ] = dose if it differs, or a comment. Calls follow the shape of the dose curve; as a rule, active = well fitted curve in the direction sought with a large enough effect; inconclusive = small, poorly fitted or top-dose-only effect, or another doubt; inactive = no such curve, though single readings can be large; an effect the other way counts as inactive or inconclusive.

SMILES	RGS4 inhibitor	TrxR1 substrate	IDH1 R132H inh	TrxR1 inh	Eya2 phos inh	Resorufin autofl	WT IDH1 inh	mIDH1 confirm
CCNC(=O)/C(C#N)=C/c1c(N2CCOCC2)nc2ccccn2c1=O	-7%	93%	4%	19%	2%	.	.	.
CCc1ccc(N(C(=O)c2ccco2)C(C(=O)NC2CCCC2)c2ccncc2)cc1 (stereo unspecified)	18%	7%[57.1 µM]	-11%	16%[57.1 µM]	-10%	.	.	.
CCOC(=O)c1ccc(N2C(=O)c3[nH]nc(-c4ccccc4)c3C2c2cccs2)cc1 (stereo unspecified)	7%	-3%	?	25%	.	2	11%	-14%
CC(=O)N1CCc2c(sc3c2c(=O)n(-c2ccccc2Cl)c(=O)n3Cc2cccc(C)c2)C1	-16%	-2%[57.1 µM]	32µM*	9%[57.1 µM]	.	1	20µM*	16µM*
C[C@@H]1CN([C@H](C)CO)C(=O)CCCn2cc(nn2)CO[C@H]1CN(C)C(=O)Nc1cccc2ccccc12	.	.	12%	.	.	.	.	.
COc1ccc(NS(=O)(=O)c2cc(NC(=O)C3=NN(c4ccccc4)C(=O)CC3)ccc2OC)cc1	-12%	2%	-3%	?	-12%	.	.	.
O=S(=O)(Nc1ccc(N2CCCCC2)cc1)c1ccc(F)cc1	7%	7%	4%	21%	-3%	.	.	.
CCOC(=O)c1c(S(=O)(=O)NCC(=O)Nc2cccc(CC)c2)c(C)n(C)c1C	-10%	6%[57.1 µM]	3%	14%[57.1 µM]	.	.	.	.
CCOc1ccccc1N(C(=O)c1snc(C(N)=O)c1N)C(C(=O)NCc1ccccc1)c1ccc(O)cc1 (stereo unspecified)	-12%	41%	?	22%[57.1 µM]	-11%	-1	10%	13µM*
COCc1ccc(-c2c(-c3ccc(OC)cc3)oc(=O)c3cc(OC)c(OC)cc23)cc1	16%	14%[57.1 µM]	32µM*	22%[57.1 µM]	-7%	-5	-4%	10µM*
COc1ccc(NC(=O)C2CCCN(c3nc(C)cc(C)n3)C2)cc1 (stereo unspecified)	6%	3%	-4%	21%	3%	.	.	.
CN(C(=O)CSc1nc(-c2ccc(C(C)(C)C)cc2)c(C#N)c(=O)[nH]1)C1CCCCC1	-33%	-3%	?	-7%	12%	0	?	45µM*
O=C(NC1CCCC1)C(c1ccco1)N(C(=O)c1ccco1)c1ccccc1 (stereo unspecified)	14%	-5%	?	-5%[57.1 µM]	15%	-1	3%	40µM*
O=C(CN(Cc1ccccc1Cl)C(=O)c1csnn1)NCCc1ccccc1	20%	8%[57.1 µM]	-7%	30%[57.1 µM]	-5%	.	.	.
COc1ccc(C(=O)C(CN2CCCC2)c2ccccc2)cc1 (stereo unspecified)	-40%	-14%	2%	-31%	2%	.	.	.
CCn1c2ccccc2c2cc(C3C(C#N)=C(N)Oc4n[nH]c(COC)c43)ccc21 (stereo unspecified)	?	11%[57.1 µM]	52µM*	8%[57.1 µM]	6%	4	-4%	20µM*
COc1ccc(-c2c3c(nc4sc5c(=O)[nH]c(C)nc5c24)CCC3)cc1	18%	15%[57.1 µM]	21µM*	11%[57.1 µM]	-7%	-6	-4%	7.1µM*
CC(=O)Oc1ccccc1C(=O)Nc1ccccc1	3%	6%[57.1 µM]	.	1%[57.1 µM]	.	.	.	.
CCN1CCOC(=O)C1CC(=O)Nc1ccc(C)c(Cl)c1 (stereo unspecified)	-17%	7%[11.4 µM]	13%	?	.	.	.	.
COc1cccc(C(C(=O)NC2CCCCC2)N(C(=O)c2ccco2)c2ccccc2OC)c1 (stereo unspecified)	3%	1%	?	15%	-21%	-4	-5%	?
CN(Cc1ccccc1)C(=C(Cl)Cl)/C(=C1/NCCN1C)[N+](=O)[O-]	-2%	1%	0%	-17%	5%	.	.	.
Cc1ccccc1C(C(=O)NCc1ccco1)N(CC1CCCO1)C(=O)Cn1nnc2ccccc21 (stereo unspecified)	-27%	6%[57.1 µM]	?	0%[57.1 µM]	7%	-1	1%	40µM*
CCCCCN(C(=O)CCC(=O)OCC(=O)N1CCC(C)CC1)c1c(N)n(CCCC)c(=O)[nH]c1=O	2%	4%	1%	12%	-15%	.	.	.
Cc1n[nH]c(C)c1CCCCOc1ccc([N+](=O)[O-])cc1	-4%	0%	-4%	8%	-15%	.	.	.
COc1cc(OC)c(NC(=O)c2cnn(-c3ccccc3)c2-n2cccc2)cc1Cl	0%	9%	40µM*	9%	.	-8	-2%	7.1µM*
SMILES	RGS4 inhibitor	TrxR1 substrate	IDH1 R132H inh	TrxR1 inh	Eya2 phos inh	Resorufin autofl	WT IDH1 inh	mIDH1 confirm
CCC(=O)C1=C(c2ccc(Cl)cc2)N(C(=O)CC)n2c(C)nnc2S1	-9%	-1%[57.1 µM]	45µM*	-21%[57.1 µM]	.	-13	299%	14µM*
COc1ccc(C2NN=C(c3c[nH]c4ccccc34)C2O)cc1 (stereo unspecified)	-14%	4%[57.1 µM]	6%	15%[2.29 µM]	7%	.	.	.
O=C(/C=C/c1ccco1)NCCCN1CCOCC1	9%	10%[57.1 µM]	1%	7%[57.1 µM]	-2%	.	.	.
CCCc1nc2c(=O)n(C)c(=O)nc-2n(C)n1	-40%	?	24%	-101%	-6%	.	.	.
O=C(NC1CCCCC1)N(Cc1ccc(F)cc1)Cc1nc2ccccc2c(=O)[nH]1	18%	12%[57.1 µM]	?	10%[57.1 µM]	-9%	0	10%	28µM*
CCCCCC(=O)Nc1cccc(C2=NOC3(C2)C[C@H](C(N)=O)N(C(=O)CC#N)C3)c1 (stereo partly specified)	.	.	.	.	1%	.	.	.
Cc1cccc(/C=N/Nc2cc(N3CCOCC3)nc(N3CCOCC3)n2)c1	1%	-16%	?	-13%	-4%	-1	-5%	13µM*
